# CHX counter = Cycloheximide Counterscreen for Small Molecule Inhibitors of Shiga Toxin; cell reporter, cycloheximide protein synthesis inhibition counterscreen; max response, %; actives 12% (n = 300,000); AID 2314, 2010; in the data active means max response mostly above about 13%, no sharp cut-off; inactive means mostly below about 14%; further: read at 38.3 µM for the half of the compounds with a filed dose
# NS1 inh = qHTS Assay for Inhibitors of Influenza NS1 Protein Function; Potency, µM (doses to about 46.1 µM); actives 0.4% (n = 270,000); AID 2326, 2010; calls by dose curve; further: actives are rising curves; nearly all actives have a fitted effect of over 50% in size
#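 In this qHTS, NS1 from influenza A is expressed in budding yeast, where it slows growth. Cells are switched from glucose to 2% galactose medium (pH 6.0, -URA), treated with compound, and growth recovery is read at OD600.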
# Shiga toxin inh = A qHTS for Small Molecule Inhibitors of Shiga Toxin | actives 9.2% (n = 290,000) | Vero cells, Shiga toxin protein synthesis inhibition reporter | inhibition, % at 38.7 µM; in the data active means inhibition mostly above about 28%, no sharp cut-off; inactive means mostly below about 43%
# Pf growth 48h = Primary qHTS for delayed death inhibitors of the malarial parasite plastid, 48 hour incubation; P. falciparum luciferase growth in erythrocytes, 48 h; Potency, µM (top dose mostly 28.7 µM), usual class: inhibitors; actives 5.9% (n = 310,000); AID 504832, 2011
#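 Here the parasites carry a stable luciferase gene and grow inside erythrocytes in Albumax-based RPMI medium with compound for one erythrocytic cycle. Activity is scored as loss of luminescent signal.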
# Pf growth 96h = Primary qHTS for delayed death inhibitors of the malarial parasite plastid, 96 hour incubation; P. falciparum luciferase reporter growth, 96 h; Potency, µM (titrated, usually from 28.7 µM), hits mostly inhibitors; actives 6.9% (n = 320,000); AID 504834, 2011
#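 Plates of compound plus infected erythrocytes (2% hematocrit, 0.05% parasitemia final) incubate 96 hours, 37 C, 5% CO2. Detection reagent added; reduced luminescence from the parasites' luciferase reporter flags inhibition.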
# Sm TGR inh = qHTS Assay for the Inhibitors of Schistosoma Mansoni Peroxiredoxins. Schistosoma mansoni thioredoxin glutathione reductase (TGR), Q962Y6. purified TGR, DTNB reduction, TNB absorbance 405 nm. Potency, µM (titrated, usually from 114 µM), usual class: inhibitors. actives 3% (n = 360,000). AID 485364, 2010; further: nearly all actives have a fitted effect of over 60% in size
#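 TGR 20 nM + NADPH 100 uM (dispensed conc.), cpd preinc 15 min RT; start with NADPH (500 uM addition) then DTNB (15 mM addition). Kinetic TNB absorbance, 405 nm filter. Four-parameter Hill fit across titration.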
# Hits are given with their value; - = inactive; ? = inconclusive; . = no result given; [ ] = dose if it differs, or a comment. In the library only some 21% were active in any assay of this set; here they are far more common. Unless noted, the call rests on the fitted dose curve; in most records, active means well fitted curve in the direction sought with a large enough effect; inconclusive means small, poorly fitted or top-dose-only effect, or another doubt; inactive means no such curve, though single readings can be large; an effect the other way counts as inactive or inconclusive.
SMILES,CHX counter,NS1 inh,Shiga toxin inh,Pf growth 48h,Pf growth 96h,Sm TGR inh
COc1ccc(Cl)cc1NC(=O)CN(C)C(=O)CCNC(=O)c1ccccc1OC,.,.,.,?,?,-
CC(=O)Nc1ccc(OCCC[n+]2ccccc2)cc1,-,-,-,-,-,-
CCOC(=O)C1(Cc2cccc(OC)c2)CCN(Cc2cccc3cnccc23)CC1,-,-,-,3.7µM,?,-
Oc1ccc(/C=N/N2CCOCC2)c(O)c1O,-,.,-,-,-,-
c1cnc2c(c1)ccc1ncccc12,-,-,-,-,-,-
COc1ccc(/C=C/C(=O)Nc2cc(S(=O)(=O)N3CCCCC3)ccc2N2CCCCC2)cc1OC,-,-,-,?,?,-
O=C1OC(c2ccccc2)Cc2cc(C(=O)N3CCN(c4ccc(F)cc4)CC3)ccc21 (centres undefined),.,.,.,?,-,-
Cc1ccc(OCC(=O)N2CCN(S(=O)(=O)c3ccccc3[N+](=O)[O-])CC2)cc1,-,-,-,9.3µM,-[5.75 µM],-
Cc1ccc(C)c2sc(NC(=O)c3ccc(N4CCCCC4)c([N+](=O)[O-])c3)nc12,-,-,-,2.6µM,?,-
Cc1cc(C)cc(NC(=O)CCCn2nc(C)c3c(C)n(-c4ccccc4)nc3c2=O)c1,-,-,-,-,13µM,-
COc1ccccc1Nc1c2c(nc3ccccc13)CCC2,-,-,-,8.3µM,?,-
NS(=O)(=O)c1ccc(N=Nc2nc3[nH]cnc(=S)c3[nH]2)cc1,.,-,.,.,.,.
Cn1cc(Cl)c(-c2nc3ccccc3[nH]2)n1,26,-,71,.,-,-
Cc1cccc(NC(=O)CCS(=O)(=O)c2cccc3nonc23)c1C,-,-,-,-,-,-
Cn1nc(C(C)(C)C)cc1C(=O)O,-,-,-,-,9.28µM,-
Cc1ccc([N+](=O)[O-])cc1N/C=C1\CCc2ccccc2C1=O,12.7,-,52.4,-,?,?
Cc1ccc(C(=O)NCCNC(=O)c2ccc(F)cc2)cn1,-,-,-,-,-,-
Cc1ccc2nc(SC(C)C(=O)N3CCCC3)[nH]c2c1 (centres undefined),25,-,57,-,-,-
COc1ccc([C@@H]2CC=C(C(=O)O)[C@H](c3cccc(Cl)c3)N2S(=O)(=O)c2ccccc2C)cc1,.,.,.,?,-,-
Fc1ccc(-[n+]2nc(Nc3ccccc3)sc2-c2ccc(OCc3ccccc3)cc2)cc1,-,-,-,-,?,-
O=C(/C=C/c1ccco1)NC(=S)Nc1ccc(N2CCCC2)cc1,-,-,-,-,-,?
O=C(NC(=S)Nc1ccc(CN2CCOCC2)cc1)c1ccc([N+](=O)[O-])cc1Cl,26,.,-,-[5.75 µM],?,-
CCOC(=O)C1=C[C@]2(CC)CCCN3CCc4c(n1c1ccccc41)[C@@H]32,-,-,-,5.22µM,3.7µM,?
Cc1cc2c(c(=O)o1)C1O[C@](CCCCN3C(=O)c4ccccc4C3=O)(Cc3cc(C#N)ccc31)O2,-,?,-,?,?,-[22.9 µM]
COc1ccc(N/C(N)=N/c2nc(C)cc(C)n2)c(OC)c1,-,-,-,-,-,.
SMILES,CHX counter,NS1 inh,Shiga toxin inh,Pf growth 48h,Pf growth 96h,Sm TGR inh
COc1ccc(/C=C/C(=O)c2c(C)nc3ccccn23)cc1,47.7,-,107.2,-,?,-
CCC(Oc1ccccc1)C(=O)Nc1ccccc1OCc1cc(=O)n2ccccc2n1 (centres undefined),.,.,.,.,.,-
COC(=O)c1cc(C#N)c(N(C)Cc2ccccc2)nc1C,30.2,-,-,.,?,-
Cc1ccccc1NC(=O)NNC(=O)c1ccc2ccccc2c1,-,-,-,-,-,-
Cc1occc1-c1nnc(SCC(=O)Nc2ccccc2)n1C,-,-,-,-,-,-
CCN(CC)C(=O)CSc1nc2ncccc2[nH]1,-,-,-,-,11.7µM,-

# Screening data: PubChem BioAssay, National Center for Advancing Translational Sciences (NCATS)
